Out of some 330,000 compounds screened, about 1,900 (0.58%) were called active. Another 4% or so got no clear call; they are omitted. These entries were drawn from the full list. Potency and affinity values are given separately. Unmarked numbers belong to inactive results. Cut-off read from the data, not from the text of the source: inconclusive = inhibition above about 70% without an active follow-up result; inactive = below that.
Experiment: M. tuberculosis growth inhibition, HTS (AID 449762);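 note: bacterial growth assessed after seven days of incubation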
Conditions: M. tuberculosis H37Rv growth inhibition, 7H9 media; at 25 µM; stronger effect = higher value

| Compound | inhibition [%] |
| --- | --- |
| CCOc1ccc(C(=O)Nc2ccc3c(c2)OCCO3)cc1 | 9.28 |
| CCOc1ccc(NC(=O)COC(=O)c2ccc3c(c2)OCCO3)cc1 | 9.4 |
| Cc1c(/C=N\NC(=O)c2c[nH]c3ccccc23)cnn1C | 6.8 |
| COc1ccccc1NC(=S)N1CCN(C(=O)C2CCCO2)CC1 (stereo unspecified) | 4.95 |
| COC(=O)c1c(NC(=O)CC2SC(N)=NC2=O)sc2c1CCC(C)C2 (stereo unspecified) | -3.66 |
| COC(=O)c1c(NC(=O)CC2SC(N)=NC2=O)sc2c1CCCC2 (stereo unspecified) | -10.2 |
| COc1ccc(C(=O)c2c(-c3ccc(OC)cc3)oc3ccc(-c4ccc(OC)nc4)cc23)cc1 | 64.6 |
| CCCC12CN3CC(C)(CN(C1)C3c1ccco1)C2=O (stereo unspecified) | -1.36 |
| CCCC12CN3CC(CCC)(CN(C1)C3c1ccco1)C2=O (stereo unspecified) | -6.51 |
| Cc1ccccc1C(=O)Nc1c(C(=O)N(CCN(C)C)Cc2ccco2)oc2ccccc12 | 13.6 |
| CN(C)CCN(Cc1ccco1)C(=O)c1oc2ccccc2c1NC(=O)COc1ccccc1 | 13.6 |
| CN(C(=O)CSc1nnc(-c2ccncc2)n1-c1ccccc1)C1CCS(=O)(=O)C1 (stereo unspecified) | -8.96 |
| O=C(NC1CCCCCC1)c1cccc(COCC(F)(F)F)c1 | -0.72 |
| C/C(=N\NC(=S)NCCc1ccccc1)c1ccc(O)cc1O | 3.81 |
| C/C(=N\NC(=S)NCc1ccccc1)c1ccccc1F | -2.93 |
| Cc1noc(C)c1S(=O)(=O)Nc1ccc(C(=O)N2CCC(C)CC2)cc1 | 8.59 |
| Cc1ccc(N2CC(C(=O)N3CCC(C(=O)Nc4nnc(C(C)(C)C)s4)CC3)CC2=O)cc1 (stereo unspecified) | 4.69 |
| OCC1(Cc2ccc(Cl)cc2)CCN(CCCc2ccccc2)CC1 | 39.2 |
| COc1cnc(-c2ccccc2)nc1Oc1ccc(Cl)cc1C | 3.24 |
| COc1cnc(-c2ccccn2)nc1Oc1ccc(Cl)cc1 | 2.17 |
| Cc1cc(C)cc(OCC(=O)N2Cc3ccccc3CC2C(=O)O)c1 (stereo unspecified) | 10.5 |
| CC(CC(=O)Nc1ccc(-c2ccno2)cc1)n1cccn1 (stereo unspecified) | 21.4 |
| Cc1ccc(CNC(=O)COC(=O)c2cc(=O)[nH]c3ccccc23)cc1 | 6.93 |

| Compound | inhibition [%] |
| --- | --- |
| N#Cc1ccccc1/C=N/Nc1nc(-c2ccccc2)c2cc(Cl)ccc2n1 | -2.26 |
| N#Cc1ccccc1/C=N/Nc1nc(-c2ccccc2)c2cc(Br)ccc2n1 | 6.43 |
| COCCNC(=S)Nc1ccc2nc(N3CCOCC3)cc(C)c2c1 | -5.25 |
| O=C(COC(=O)CNC(=O)c1ccc(Cl)c([N+](=O)[O-])c1)NCC1CCCO1 (stereo unspecified) | -15.8 |
| Cc1nn2c(N3CCCC3)cc(C(C)C)nc2c1-c1ccccc1 | 2.45 |
| Cc1cc(NCCC(C)C)n2nc(C)c(-c3ccccc3)c2n1 | 67.4 |
| CCS(=O)(=O)Nc1ccc(C2=NN(C(=O)c3ccco3)C(c3cccc(F)c3)C2)cc1 (stereo unspecified) | 23.2 |
| Cn1nc(C(F)(F)F)c2cc(NC(=O)OCc3ccc(F)cc3)sc21 | 10.2 |
| COc1ccc(COC(=O)Nc2cc3c(C(F)(F)F)nn(C)c3s2)cc1 | -0.32 |
| CC1CCC(NC(=O)c2ccc(NS(=O)(=O)c3ccc4[nH]c(=O)[nH]c4c3)cc2)CC1 (stereo unspecified) | -6.1 |
| CC1(c2nnc(-c3ccccc3)o2)CC(c2ccc([N+](=O)[O-])cc2)=NO1 (stereo unspecified) | -0.65 |
| COC(=O)c1ccc(NC(=O)c2ccc[n+]([O-])c2)cc1 | -4.13 |
| c1ccc2nc3c(nc2c1)OCC1CCCCN31 (stereo unspecified) | 3.14 |
| CC1(C(=O)N(CC(=O)NC2CCCC2)Cc2ccc(Cl)cc2)CC(=O)N=C2C=CC=CN21 (stereo unspecified) | -2.69 |
| Cc1ccccc1NC(=O)NC(N)=O | -2.65 |
| CCN(CC)CCOC(=O)c1ccc(N/C=C(/C#N)c2nc(-c3cc4ccccc4oc3=O)cs2)cc1 | 9.42 |
| Cc1ccc(-c2csc(/C(C#N)=C/Nc3ccc4c(c3)OCCO4)n2)cc1 | 7 |
| Cc1cc(CN(C)C(=O)c2ccc3nc(Cc4ccccc4F)oc3c2)n[nH]1 | -6.04 |
| Cc1cccc(C(=O)OCC(=O)N(C)CC(=O)Nc2ccc(Cl)c(C(F)(F)F)c2)c1 | 1.53 |
| Cc1ccc(-c2cc(C(=O)N3CCOCC3)no2)cc1 | 6.22 |
| O=C(O)c1cccnc1Nc1cccc(C(F)(F)F)c1 | -0.01 |
| CNC(=O)c1cccnc1Nc1cccc(C(F)(F)F)c1 | -4.06 |
| Cc1ccc(C(=O)N(CC(=O)NC2CCCC2)c2cccc(F)c2)s1 | 9.2 |

| Compound | inhibition [%] |
| --- | --- |
| CN(C)CCCNC(=O)c1ccc(-c2cc(O)c3ncccc3c2)cc1 | 3.92 |
| CN1CCN(c2cc(-c3cc(O)c4ncccc4c3)ccn2)CC1 | 28.5 |
| CC1(c2cccc(Br)c2)NC(=O)N(CC(=O)NC2CCCCC2)C1=O (stereo unspecified) | 3 |
| CCCCN1C(=O)c2ccc(C(=O)OCC(=O)NCCc3ccc(S(N)(=O)=O)cc3)cc2C1=O | -4.61 |
| O=C(NCC(c1cccs1)N1CCOCC1)c1cccc([N+](=O)[O-])c1 (stereo unspecified) | -5.61 |
| O=C(NCC(c1cccs1)N1CCOCC1)c1ccc([N+](=O)[O-])cc1 (stereo unspecified) | 2.63 |
| CCOc1ccc(NC(=O)CN(C)C(=O)Cc2ccsc2)cc1OCC | -3.21 |
| CCOC(=O)Cn1cnc2c(nnn2-c2ccc(OC)cc2)c1=O | -2.34 |
| CCOc1cc(/C=C2\N=C(C)OC2=O)cc(Cl)c1OCC(=O)OC | -3.74 |
| O=C(C1CCCN1S(=O)(=O)c1cccc2nsnc12)N1CCCCCC1 (stereo unspecified) | 2.56 |
| Cc1nnc(SCC(=O)NCc2ccc(F)cc2)[nH]c1=O | 0.54 |
| O=S(Cc1ccc(Br)cc1)Cc1nnc(SCc2c(Cl)cccc2Cl)n1-c1ccccc1 (stereo unspecified) | -2.91 |
| O=S(Cc1ccc(Br)cc1)Cc1nnc(SCc2ccc(Br)cc2)n1-c1ccccc1 (stereo unspecified) | 57 |
| CCOC(=O)c1ccc(S(=O)(=O)NNC(=O)Cc2csc(C)n2)cc1 | 1.7 |
| CCOc1ccc(CCNC(=O)c2cccc(S(=O)(=O)N3CC(C)OC(C)C3)c2)cc1OCC (stereo unspecified) | 2.57 |
| CC(=O)Nc1ccc(N2CCN(c3ccc(C(F)(F)F)cn3)CC2)nc1 | 17.9 |
| CC(C)(C)C(=O)Nc1ccc(N2CCN(c3ccc(C(F)(F)F)cn3)CC2)nc1 | -0.97 |
| c1ccc(OCCCCn2cnc3ccccc32)cc1 | 4.06 |
| c1ccc2c(c1)ncn2CCCOc1ccc2c(c1)CCC2 | 68.5 |
| O=C(O)CCCC(=O)N1N=C(c2ccccc2)CC1c1ccc2nccnc2c1 (stereo unspecified) | 0.01 |
| O=C(N/C(=C\c1cccc([N+](=O)[O-])c1)C(=O)N1CCCCC1)c1cccs1 | -1.22 |
| COCC(=O)NC(c1ccccc1)c1ccccc1 | 1.57 |
| CCN1CCN(C(c2ccc(OC)cc2)C(O)C(=O)c2c[nH]c3ccccc23)CC1 (stereo unspecified) | 1.81 |

| Compound | inhibition [%] |
| --- | --- |
| O=C(c1c[nH]c2ccccc12)C(O)C(c1ccccc1)N1CCOCC1 (stereo unspecified) | -0.62 |
| CCOc1ccccc1C(C(=O)NC1CCCCC1)N(C(=O)c1csnn1)C1CC1 (stereo unspecified) | -6.88 |
| COC(=O)c1ccc(COc2cc(O)c3c(c2)OC(C)(C)CC3=O)cc1 | 20.4 |
| CC1(C)CC(=O)c2c(O)cc(OCc3ccc([N+](=O)[O-])cc3)cc2O1 | 8.3 |
| N=C(c1ccc([N+](=O)[O-])cc1)N1CCCCC1 | 8.06 |
| O=C1CCN(Cc2ccccc2)CCN1CCSc1ccccc1 | -0.68 |
| CCOc1ccccc1N(CC(=O)Nc1ccc2c(c1)OCO2)S(C)(=O)=O | -15.7 |
| O=C(Nc1cc(-c2nc3ncccc3o2)ccc1Cl)c1ccc([N+](=O)[O-])o1 | -1.99 |
| COc1ccc(C(=O)Nc2cccc(-c3nc4ncccc4o3)c2C)cc1 | 2.93 |
| COc1ccc(N2C(=O)C3C4c5ccccc5C(C=Nc5ccc(C)cc5C)(c5ccccc54)C3C2=O)cc1 (stereo unspecified) | 36.6 |
| COc1ccc(N2C(=O)C3C(C2=O)C3(c2ccccc2)c2ccccc2)cc1 (stereo unspecified) | 1.86 |
| Cn1c(=O)c2c(nc3n2CC(O)CN3c2ccc(O)cc2)n(C)c1=O (stereo unspecified) | -2.83 |
| CCc1cccc2c(C(=O)COC(=O)c3ccccc3)c[nH]c12 | 0.69 |
| CCc1cccc2c(C(=O)COC(=O)c3ccc(O)cc3)c[nH]c12 | -5.92 |
| CCc1cccc2c(C(=S)N3CCOCC3)c[nH]c12 | 3.01 |
| CCc1cccc2c(=O)c(C(=O)NCCN3CCOCC3)c[nH]c12 | -3.32 |
| O=C(NCc1ccccc1)c1cccc(Br)n1 | 2.81 |
| CC(C)n1cc(CNC(=O)C2CCC(=O)N(Cc3ccccc3F)C2)cn1 (stereo unspecified) | 5.12 |
| O=C(OCc1ccc([N+](=O)[O-])cc1)C1CC(=O)N(Cc2ccccc2)C1 (stereo unspecified) | 6.8 |
| COCCN(C(=O)c1cccc(N2C(=O)CCC2=O)c1)c1nc(-c2ccc([N+](=O)[O-])cc2)cs1 | 31.4 |
| Cc1cc(C)n(CCC(=O)N=Nc2c(O)[nH]c3ccccc23)n1 | 3.85 |
| CCC1CCCCN1CCCNC(=O)CSc1nc2nc(C)c(Cc3ccccc3Cl)c(C)n2n1 (stereo unspecified) | 4.72 |

From PubChem BioAssay AID449762 (Southern Research Specialized Biocontainment Screening …, 2010)
